# Results as given in PubChem BioAssay (NCATS).
# “And” between values parts separate entries of the source, which are not always exact repeats. Equal entries are not always repeated. Records with an inconclusive call do not appear. The source holds several records for some structures; these can differ, active in one and inactive in another. A number with no mark means an inactive call. The source made the active and inactive calls. The call rests on the fitted dose curve; in most records, active means well fitted inhibition curve with a large enough effect; inconclusive means small, poorly fitted or top-dose-only effect; inactive means flat fitted curve, though single readings scatter.
# Legend:
# SC27B = experiment: qHTS profiling for inhibitors of Plasmodium falciparum proliferation (AID 504749); conditions: P. falciparum in erythrocytes, SYBR Green DNA, 72 h; series mostly up to 28.7 µM
# Method in brief: (§1)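 Parasite proliferation within erythrocytes, 72 h exposure. Endpoint: SYBR Green I fluorescence after overnight lysis at room temperature. Controls: 0.29 uM artemisinin, DMSO.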
# TAB113 = experiment: as above; conditions: P. falciparum in erythrocytes, SYBR Green DNA, 72 h; series mostly up to 28.7 µM
# Method in brief: as §1
# TAB165 = experiment: as above; conditions: P. falciparum in erythrocytes, SYBR Green DNA, 72 h; series mostly up to 28.7 µM
# Method in brief: as §1
# W2 = experiment: as above; conditions: P. falciparum in erythrocytes, SYBR Green DNA, 72 h; series mostly up to 28.7 µM
# Method in brief: as §1
# CRL-7250 = normal cell line; experiment: Cytotoxic Profiling of Annotated Libraries Using Quantitative High-Throughput Screening (AID 1296008); conditions: Five cell lines viability, CellTiter-Glo ATP luminescence, 48-72 h; max response: hits give low values; on max response: on the % scale 0 is the no-effect control and ±100 the full control effect
# Method in brief: (§2)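 Compounds were pin-transferred onto cells and incubated 48 or 72 hr at 37 degree Celsius, 95% humidity. CellTiter-Glo was added, plates sat 10 min at room temperature, then ATP-coupled luminescence was imaged as the viability read-out.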
# HEK293 = experiment: as above; conditions: Five cell lines viability, CellTiter-Glo ATP luminescence, 48-72 h; max response: hits give low values
# Method in brief: as §2
# HaCat = experiment: as above; conditions: Five cell lines viability, CellTiter-Glo ATP luminescence, 48-72 h; max response: hits give low values
# Method in brief: as §2
# KB-3-1 = experiment: as above; conditions: Five cell lines viability, CellTiter-Glo ATP luminescence, 48-72 h; max response: hits give low values
# Method in brief: as §2
# NIH3T3 = experiment: as above; conditions: Five cell lines viability, CellTiter-Glo ATP luminescence, 48-72 h; max response: hits give low values
# Method in brief: as §2
# TAB109 = experiment: qHTS profiling for inhibitors of Plasmodium falciparum proliferation (AID 504749); conditions: P. falciparum in erythrocytes, SYBR Green DNA, 72 h; series mostly up to 28.7 µM
# Method in brief: as §1
# Further: nearly all actives have a fitted effect of over 60% in size.
# Potency means the concentration at half of the fitted maximal effect.
smiles,measurement,setting,value
CC(=O)c1ccc(S(=O)(=O)NC(=O)NC2CCCCC2)cc1,Potency,SC27B,inactive
same,Potency,TAB113,inactive
same,Potency,TAB165,inactive
same,Potency,W2,inactive
same,max response,CRL-7250,-4.5%
same,outcome,HEK293,inactive
same,outcome,HaCat,inactive
same,max response,KB-3-1,-6.14%
same,max response,NIH3T3,-3.55%
CCOC(=O)O[C@]1(C(=O)OCCl)CC[C@@H]2[C@H]3CCC4=CC(=O)C=C[C@]4(C)[C@@H]3[C@@H](O)C[C@@]21C,Potency,SC27B,inactive
same,outcome,TAB109,inactive
same,Potency,TAB113,inactive
same,Potency,TAB165,inactive
same,outcome,CRL-7250,inactive
same,outcome,HEK293,inactive
same,outcome,HaCat,inactive
same,outcome,KB-3-1,inactive
same,outcome,NIH3T3,inactive
Cc1cccc(C)c1OCC(C)N (configuration not stated),Potency,SC27B,inactive
same,outcome,TAB109,inactive
same,Potency,TAB113,inactive
same,Potency,W2,6.01 µM (active)
same,outcome,CRL-7250,inactive
same,outcome,HEK293,inactive
same,outcome,HaCat,inactive
same,max response,KB-3-1,6.51%
same,outcome,NIH3T3,inactive
Oc1ccc(C2CCN(c3ccnc4ccccc34)CC2)cc1O,Potency,CRL-7250,4.69 µM (active)
same,Potency,HEK293,13.2 µM (active)
same,max response,HaCat,-4.14%
same,max response,NIH3T3,-5.13%
OC[C@H]1O[C@@H](n2cnc3c2NC=NC[C@@H]3O)C[C@H]1O,max response,CRL-7250,2.48%
same,outcome,HEK293,inactive
same,max response,HaCat,1.63%
same,max response,KB-3-1,-3.46%
same,outcome,NIH3T3,inactive
NS(=O)(=O)c1cccc2c1C(=O)c1cccc(O)c1C2=O,Potency,CRL-7250,0.526 µM (active)
same,Potency,HEK293,16.6 µM (active)
same,Potency,NIH3T3,0.935 µM (active)
O=c1c(-c2ccc(O)cc2)coc2cc(O[C@@H]3O[C@H](CO)[C@H](O)[C@H](O)[C@H]3O)ccc12,max response,CRL-7250,-13.5%
same,max response,HaCat,-4.86%
same,outcome,KB-3-1,inactive
same,max response,NIH3T3,1.51%
CC=CC[C@@H](C)C(=O)[C@H]1C(=O)N[C@@H](C(C)C)C(=O)N(C)CC(=O)N(C)[C@@H](CC(C)C)C(=O)N[C@@H](C(C)C)C(=O)N(C)[C@@H](CC(C)C)C(=O)N[C@@H](C)C(=O)N[C@H](C)C(=O)N(C)[C@@H](CC(C)C)C(=O)N(C)[C@@H](CC(C)C)C(=O)N(C)[C@@H](C(C)C)C(=O)N1C,max response,CRL-7250,-6.35%
same,max response,HaCat,-21.7%
same,max response,KB-3-1,-1.28%
C[C@H](NC(=O)c1sccc1OCc1ccc(Cl)cc1)c1ccccc1,Potency,CRL-7250,29.6 µM (active)
same,Potency,HEK293,16.6 µM (active)
same,Potency,KB-3-1,20.9 µM (active)
same,max response,NIH3T3,-27.6%
CC1=C(/C=C/C(C)=C/C=C/C(C)=C/C(=O)Nc2ccc(O)cc2)C(C)(C)CCC1,Potency,SC27B,10 µM (active)
same,Potency,TAB113,11.2 µM (active)
same,Potency,TAB165,10 µM (active)
same,Potency,W2,5.36 µM (active)
same,Potency,CRL-7250,16.8 µM (active)
same,Potency,HEK293,5.96 µM (active)
same,Potency,NIH3T3,21.1 µM (active)
CCS(=O)(=O)N1CC(CC#N)(n2cc(-c3ncnc4[nH]ccc34)cn2)C1,max response,CRL-7250,-3.54%
same,Potency,HaCat,5.17 µM (active)
same,max response,HaCat,-22.3%
CC(C)C[C@H](CC(=O)O)C(=O)N[C@@H](Cc1c[nH]c2ccccc12)C(=O)N[C@@H](C)c1ccccc1,max response,CRL-7250,-5.99%
same,max response,HaCat,3.15%
same,max response,KB-3-1,5.47%
O=C1C(Cl)=C(NCCN2CCOCC2)C(=O)c2ncccc21,Potency,CRL-7250,9.35 µM (active)
same,Potency,HEK293,13.2 µM (active)
same,Potency,KB-3-1,20.9 µM (active)
same,Potency,NIH3T3,2.64 µM (active)
COc1ccc(Cc2ccc(NC(N)=O)cc2)cc1-c1cccc(Cl)c1,max response,CRL-7250,2.51%
same,max response,HEK293,-15.8%
same,max response,KB-3-1,-9.2%
same,max response,NIH3T3,-1.6%
N[C@@]1(C(=O)O)CS(=O)(=O)[C@H]2[C@H](C(=O)O)[C@H]21,max response,CRL-7250,-30.1%
same,outcome,HaCat,inactive
same,max response,KB-3-1,-18.8%
same,max response,NIH3T3,-12.5%
CS(=O)(=O)N(Cc1ccco1)CC(O)Cn1c2ccccc2c2ccccc21 (configuration not stated),max response,CRL-7250,-10% and -6.7%
same,max response,HaCat,-8.74%
same,outcome,HaCat,inactive
same,max response,KB-3-1,-4.93% and 3.15%
same,max response,NIH3T3,-17.4% and 0.438%
C[C@@H]1CCN(C(=O)CC#N)C[C@H]1N(C)c1ncnc2[nH]ccc12,max response,CRL-7250,-14.7%
same,Potency,HaCat,8.33 µM (active)
same,max response,KB-3-1,-5.04%
same,max response,NIH3T3,-18.3%
CC(C)(C)C(=O)Oc1ccc2c(c1)nc(NC(=O)c1cccc([N+](=O)[O-])c1)n2CCCO,outcome,CRL-7250,inactive
same,max response,HaCat,-9.39%
same,max response,KB-3-1,7.62%
same,outcome,NIH3T3,inactive
O=C(O)c1c(Cl)c(Cl)c(Cl)c(Cl)c1-c1c2cc(I)c(=O)c(I)c-2oc2c(I)c(O)c(I)cc12,Potency,SC27B,inactive
same,outcome,TAB109,inactive
same,Potency,TAB113,inactive
same,Potency,TAB165,inactive
same,Potency,W2,inactive
same,max response,CRL-7250,-20.2%
same,max response,HEK293,-16.1%
same,outcome,HaCat,inactive
same,max response,NIH3T3,-19.3%
CO[C@H]1C=CC=C(C)C(=O)NC2=CC(=O)C(NCCN(C)C)=C(C[C@@H](C)C[C@H](OC)[C@@H](O)[C@@H](C)C=C(C)[C@@H]1OC(N)=O)C2=O,Potency,CRL-7250,0.0526 µM (active)
same,Potency,HaCat,0.0332 µM (active)
same,Potency,KB-3-1,0.0372 µM (active)
same,Potency,NIH3T3,0.132 µM (active)
CC1(C)S[C@H]2[C@H](NC(=O)[C@@H](N)c3ccc(O)cc3)C(=O)N2[C@@H]1C(=O)O,outcome,CRL-7250,inactive
same,outcome,HaCat,inactive
same,outcome,KB-3-1,inactive
same,max response,NIH3T3,4.61%
CC(C)C(=O)Nc1ncc(-c2cc(C(F)F)nn2-c2c(Cl)cccc2Cl)s1,max response,CRL-7250,-16.9%
same,max response,HaCat,-19.8%
